Inconclusive results are not listed. Where a call stands in place of a potency, no number is given. The source made the active and inactive calls. The call rests on the fitted dose curve; in most records, active means well fitted curve in the direction sought with a large enough effect; inconclusive means small, poorly fitted or top-dose-only effect, or another doubt; inactive means no such curve, though single readings can be large; an effect the other way counts as inactive or inconclusive. Residues, ends and D or L forms follow the SMILES beside them. *: point of attachment. Cbz = O=C(OCc1ccccc1)*

Phosphoglycerate kinase, glycosomal (Trypanosoma brucei brucei), sequence (P07378 whole entry, looked up): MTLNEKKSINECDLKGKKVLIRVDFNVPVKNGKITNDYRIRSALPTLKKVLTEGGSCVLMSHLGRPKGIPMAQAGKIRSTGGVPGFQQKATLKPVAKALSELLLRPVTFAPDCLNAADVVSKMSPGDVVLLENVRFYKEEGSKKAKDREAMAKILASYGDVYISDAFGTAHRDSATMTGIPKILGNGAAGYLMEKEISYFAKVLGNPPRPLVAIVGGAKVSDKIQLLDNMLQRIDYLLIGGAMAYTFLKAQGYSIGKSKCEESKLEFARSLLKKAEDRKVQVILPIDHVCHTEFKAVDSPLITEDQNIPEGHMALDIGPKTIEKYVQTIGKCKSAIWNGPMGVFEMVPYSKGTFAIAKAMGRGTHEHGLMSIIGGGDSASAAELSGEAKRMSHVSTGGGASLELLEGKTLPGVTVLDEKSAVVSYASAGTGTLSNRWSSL
phosphoglycerate mutase (Leishmania major), sequence (Q4Q090 1-553): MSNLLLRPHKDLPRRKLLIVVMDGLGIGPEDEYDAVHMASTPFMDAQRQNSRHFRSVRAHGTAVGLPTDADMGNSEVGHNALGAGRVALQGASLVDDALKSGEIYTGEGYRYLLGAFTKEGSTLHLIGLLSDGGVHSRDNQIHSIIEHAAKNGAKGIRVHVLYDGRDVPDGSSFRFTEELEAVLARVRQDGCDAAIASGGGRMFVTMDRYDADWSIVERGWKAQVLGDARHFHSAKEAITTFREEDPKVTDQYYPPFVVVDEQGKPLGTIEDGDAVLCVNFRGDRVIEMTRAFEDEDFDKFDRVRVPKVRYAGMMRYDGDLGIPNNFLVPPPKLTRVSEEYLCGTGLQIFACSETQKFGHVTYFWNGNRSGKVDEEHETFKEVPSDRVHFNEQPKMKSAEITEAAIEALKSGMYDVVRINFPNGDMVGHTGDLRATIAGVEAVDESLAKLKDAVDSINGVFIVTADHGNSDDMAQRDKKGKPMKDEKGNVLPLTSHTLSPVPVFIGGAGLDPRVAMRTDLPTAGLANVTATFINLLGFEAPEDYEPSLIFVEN

The first experiment addresses Phosphoglycerate kinase, glycosomal (Trypanosoma brucei brucei) (UniProt P07378). Put plainly: qHTS Validation Assay to Find Inhibitors of Phosphoglycerate Kinase (AID 504547). Further: potency means the concentration at half of the fitted maximal effect. Conditions: enzymatic PGK inhibition, coupled luminescence read-out; series mostly up to 57.5 µM. In a few lines:
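Compounds are pinned into the substrate/PGK mixture, and GAPDH (100nM final) is added to start the reaction by producing 1,3-BPG. After 60 minutes at room temperature, Kinase-Glo Plus is added and luminescence is measured 10 minutes later.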
In general terms: qHTS replaces the single test concentration by a dilution series.
For `COc1ccc(C(=O)NCc2cccnc2)cc1C(=O)NCc1cccnc1`, the Potency result is “inactive”.

As for `O=c1cc(O)cc(/C=C/c2ccc(O)c(O)c2)o1`, the Potency is 1690 nM (active).

In the case of `Oc1ccc(/C=C/c2ccc(/C=C/c3ccc(O)cc3)c(Br)c2)cc1`, the Potency entry is “inactive”.

Turning to `Cc1ccc([N+](=O)[O-])cc1S(=O)(=O)N(C)C`, the Potency result was “inactive”.

Turning to `Nc1ncnc2c1nc(Sc1ccc(Cl)cc1)n2[C@H]1OC2COP(=O)(O)O[C@@H]2C1O` (some centres not stated), the Potency entry is “inactive”.

With `COc1cc(/C=C(\C#N)C(=O)c2ccc(O)c(O)c2)cc(I)c1O`, the Potency is 2130 nM (active).

For the compound `Nc1nc2c(cnn2CCc2ccccc2)c2nc(-c3ccco3)nn12`, the Potency entry is “inactive”.

Turning to `S=C(S)N1CCCC1`, the Potency entry was “inactive”.

Take `CC(C)NC[C@H](O)COc1ccc(CC(N)=O)cc1`: the Potency entry was “inactive”.

Take `CC(/C=C/c1cccc(Oc2ccc(F)cc2)c1)N(O)C(N)=O` (configuration not stated): the Potency result was “inactive”.

Consider `O=C(OCCN1CCOCC1)C1(c2ccccc2)CCCCC1`, for which the Potency entry was “inactive”.

For the compound `Cc1nc2n(c(=O)c1CCN1CCC(c3noc4cc(F)ccc34)CC1)CCCC2O` (configuration not stated), the Potency result is “inactive”.

`COc1ccc2c(c1)CCC1C2CC[C@@]2(C)C1CC[C@@H]2NCCCCCCN1C(=O)C=CC1=O` (some centres not stated): the Potency result was “inactive”.

Take `Nc1nc2[nH]c(=O)cnc2c(=O)[nH]1`: the Potency result was “inactive”.

As to `NC1(C(=O)O)CCc2cc(C(=O)O)ccc21` (configuration not stated), the Potency result was “inactive”.

`COc1ccc(-c2cc3ncc(C)n3c(Nc3ncccc3C(N)=O)n2)cc1OC`: the Potency result is “inactive”.

Consider `CC(N)=O`, for which the Potency entry was “inactive”.

`CC(C)[C@H](NC(=O)OCc1ccccc1)C(=O)N[C@H](C=O)Cc1ccccc1` (Cbz-Val-Phe-aldehyde): the Potency entry was “inactive”.

In the case of `CNCCc1cnc(CCC(c2ccccc2)c2ccccc2)[nH]1`, the Potency entry is “inactive”.

Consider `c1ccc(C(NCCNC(c2ccccc2)c2ccccc2)c2ccccc2)cc1`, for which the Potency entry was “inactive”.

As for `CC(C)(C)c1ccc(/C=C/C(=O)Nc2ccc3c(c2)OCCO3)cc1`, the Potency entry is “inactive”.

Turning to `O=c1oc(Cl)c(Cl)c2ccccc12`, the Potency entry is “inactive”.

For the compound `Nc1ccc2c3c(cccc13)C(=O)NC2=O`, the Potency result is “inactive”.

With `CN(CC[C@@H](Oc1ccc(C(F)(F)F)cc1)c1ccccc1)CC(=O)O`, the Potency result is “inactive”.

`COc1cc(C(O)C(=O)O)ccc1O` (configuration not stated): the Potency result is “inactive”.

Take `CCCCCCCC/C=C\CCCCCCCC(=O)NCCc1ccc(O)c(O)c1`: the Potency entry is “inactive”.

On to `CCCCCCC(=O)OC1CC(C)(C)NC(C)(C)C1`, for which the Potency entry is “inactive”.

Consider `c1ccc(C(NCc2cccnc2)(c2ccccc2)c2ccccc2)cc1`, for which the Potency result is “inactive”.

Turning to `NCC(O)(CS(=O)(=O)O)c1ccc(Cl)cc1` (configuration not stated), the Potency entry was “inactive”.

Consider `COc1cc(CNC(=O)CCCCCCC(C)C)ccc1O`, for which the Potency entry is “inactive”.

With `CSC(=N)N`, the Potency result was “inactive”.

As to `O=C(O)/C=C/c1cnc[nH]1`, the Potency result is “inactive”.

Take `CC1=C(/C=C/C(C)=C/C=C/C(C)=C\C(=O)O)C(C)(C)CCC1`: the Potency entry was “inactive”.

Regarding `NC1CONC1=O` (configuration not stated), the Potency result is “inactive”.

The next experiment addresses phosphoglycerate mutase (Leishmania major) (UniProt Q4Q090). The experiment in a line: qHTS Validation Assay to Find Inhibitors of Phosphoglycerate Mutase (AID 504548).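 Further: end-point luminescence from Kinase-GloPlus after the PGAM reaction.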 Conditions: biochemical enzyme activity; Potency: inhibition qHTS; series mostly up to 57.5 µM. The essentials: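 L. major PGAM (1.25nM final) was added to substrate buffer and pinned compound, incubated 45 minutes at room temperature, then Kinase-GloPlus added; luminescence read after 10 minutes. Buffer: 100 mM TEA pH 7.6, 5 mM MgCl2, 0.01% Tween-20.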
For the compound `COc1ccc(C(=O)NCc2cccnc2)cc1C(=O)NCc1cccnc1`, the Potency result is “inactive”.

Turning to `O=c1cc(O)cc(/C=C/c2ccc(O)c(O)c2)o1`, the Potency entry was “inactive”.

As for `Oc1ccc(/C=C/c2ccc(/C=C/c3ccc(O)cc3)c(Br)c2)cc1`, the Potency result was “inactive”.

Take `COc1cc(CC(=O)O)ccc1O`: the Potency result is “inactive”.

Take `Cc1ccc([N+](=O)[O-])cc1S(=O)(=O)N(C)C`: the Potency result was “inactive”.

On to `Nc1ncnc2c1nc(Sc1ccc(Cl)cc1)n2[C@H]1OC2COP(=O)(O)O[C@@H]2C1O` (some centres not stated), for which the Potency result is “inactive”.

In the case of `COc1cc(/C=C(\C#N)C(=O)c2ccc(O)c(O)c2)cc(I)c1O`, the Potency entry is “inactive”.

On to `Nc1nc2c(cnn2CCc2ccccc2)c2nc(-c3ccco3)nn12`, for which the Potency result is “inactive”.

In the case of `S=C(S)N1CCCC1`, the Potency result is “inactive”.

Consider `CC(C)NC[C@H](O)COc1ccc(CC(N)=O)cc1`, for which the Potency entry was “inactive”.

In the case of `CC(/C=C/c1cccc(Oc2ccc(F)cc2)c1)N(O)C(N)=O` (configuration not stated), the Potency result was “inactive”.

As to `O=C(OCCN1CCOCC1)C1(c2ccccc2)CCCCC1`, the Potency result is “inactive”.

In the case of `Cc1nc2n(c(=O)c1CCN1CCC(c3noc4cc(F)ccc34)CC1)CCCC2O` (configuration not stated), the Potency result was “inactive”.

Take `Cc1nc2c(OCc3ccccc3)cccn2c1CC#N`: the Potency result was “inactive”.

On to `COc1ccc2c(c1)CCC1C2CC[C@@]2(C)C1CC[C@@H]2NCCCCCCN1C(=O)C=CC1=O` (some centres not stated), for which the Potency result was “inactive”.

For `Nc1nc2[nH]c(=O)cnc2c(=O)[nH]1`, the Potency result is “inactive”.

As for `NC1(C(=O)O)CCc2cc(C(=O)O)ccc21` (configuration not stated), the Potency result is “inactive”.

For the compound `COc1ccc(-c2cc3ncc(C)n3c(Nc3ncccc3C(N)=O)n2)cc1OC`, the Potency entry was “inactive”.

Take `CC(N)=O`: the Potency result is “inactive”.

For `CC(C)[C@H](NC(=O)OCc1ccccc1)C(=O)N[C@H](C=O)Cc1ccccc1` (Cbz-Val-Phe-aldehyde), the Potency entry is “inactive”.

`CNCCc1cnc(CCC(c2ccccc2)c2ccccc2)[nH]1`: the Potency entry is “inactive”.

For `c1ccc(C(NCCNC(c2ccccc2)c2ccccc2)c2ccccc2)cc1`, the Potency result was “inactive”.

For `CC(C)(C)c1ccc(/C=C/C(=O)Nc2ccc3c(c2)OCCO3)cc1`, the Potency result was “inactive”.

`O=c1oc(Cl)c(Cl)c2ccccc12`: the Potency entry is “inactive”.

Consider `Nc1ccc2c3c(cccc13)C(=O)NC2=O`, for which the Potency result is “inactive”.

As for `CN(CC[C@@H](Oc1ccc(C(F)(F)F)cc1)c1ccccc1)CC(=O)O`, the Potency entry was “inactive”.

For the compound `COc1cc(C(O)C(=O)O)ccc1O` (configuration not stated), the Potency result is “inactive”.

Turning to `CCCCCCCC/C=C\CCCCCCCC(=O)NCCc1ccc(O)c(O)c1`, the Potency result was “inactive”.

Take `COc1ccccc1N1CCN(CCCCNC(=O)c2ccc3ccccc3c2)CC1`: the Potency entry is “inactive”.

As for `CCCCCCC(=O)OC1CC(C)(C)NC(C)(C)C1`, the Potency entry was “inactive”.

On to `c1ccc(C(NCc2cccnc2)(c2ccccc2)c2ccccc2)cc1`, for which the Potency entry is “inactive”.

For `NCC(O)(CS(=O)(=O)O)c1ccc(Cl)cc1` (configuration not stated), the Potency result was “inactive”.

For the compound `COc1cc(CNC(=O)CCCCCCC(C)C)ccc1O`, the Potency result is “inactive”.

On to `CSC(=N)N`, for which the Potency result is “inactive”.

Consider `O=C(O)/C=C/c1cnc[nH]1`, for which the Potency result is “inactive”.

As to `N=C(N)SCCc1cnc[nH]1`, the Potency result is “inactive”.

Turning to `CC1=C(/C=C/C(C)=C/C=C/C(C)=C\C(=O)O)C(C)(C)CCC1`, the Potency result is “inactive”.

Turning to `NC1CONC1=O` (configuration not stated), the Potency result was “inactive”.
